The text below walks through data of PubChem BioAssay AID434973 (Sanford-Burnham Center for Chemical Genomics, 2010).

Screen size: about 330,000 compounds; about 4,900 (1.5%) were called active. What follows is part of a selection rich in actives, with near analogues and random picks from the rest. Values without a mark were called inactive.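 Rule for the calls: active = inhibition above about 50% at the single test dose (limit read from the data); inactive = the rest.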

A word on the inhibition: it is the drop in the measured response relative to a control, in per cent.

The target in the test is Sentrin-specific protease 7 (Homo sapiens) (UniProt Q9BQF6). Briefly: blockers of human SENP7 peptidase activity – biochemical, luminescence, uHTS, primary screen (AID 434973).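 Note: plate controls were DMSO with enzyme for no effect and no enzyme buffer wells for full effect.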 To be noted: recombinant SENP7, Z-RLRGG-aminoluciferin luminescence, 40 min; at 5 µM; stronger effect = higher value.
For the compound `COc1cc2ccccc2cc1C(=O)Nc1ccncc1`, the inhibition was 7.87%. As for `O=C1/C(=C/c2cccs2)CCC1C1CCCC1` (stereo unspecified), the inhibition is 70% (active).

Consider `CCn1ccnc1CN(C)Cc1nc(-c2ccc3c(c2)OCO3)no1`, for which the inhibition is 3.04%.

`CC1C(=O)N(Cc2ccccc2)c2ccccc2N1C(=O)c1ccccc1` (stereo unspecified): the inhibition is -2.81%. Regarding `COc1c(F)c(F)c(-c2csc(N)n2)c(F)c1F`, the inhibition is -8.1%. To `O=C(CC1C(=O)NCCN1CC(c1ccccc1)c1ccccc1)NCCc1cn[nH]c1` (stereo unspecified) belongs -0.769%; to `CC(C)(C)c1ccc(C(=O)NCc2ccco2)cc1`, -16.4%; to `O=C(Oc1ccc(C(=S)N2CCOCC2)cc1)c1ccc(F)cc1`, 2.03%. For the compound `COc1ccc2c(c1OC)C(=O)OC2Nc1nc(-c2ccccc2)cs1` (stereo unspecified), the inhibition was 1.44%. For the compound `O=C(CCS(=O)(=O)c1ccccc1Cl)Nc1ccc(S(=O)(=O)Nc2ncccn2)cc1`, the inhibition is 5.16%. As for `O=C(COC(=O)c1ccncc1)c1ccccc1`, the inhibition is -15%. Take `CC(=O)Nc1ccc(NC(=O)CSc2nnc(COc3ccccc3C)n2CC2CCCO2)cc1` (stereo unspecified): the inhibition is 5.76%. As for `COc1ccc(C(=O)O/N=C(\N)c2ccccn2)cc1[N+](=O)[O-]`, the inhibition is 10.4%. To `CN(c1ccc2nc3ccccc3c(=O)n2n1)C1CCCCC1` belongs 93.7% (active); to `Cc1ccc(-n2c(-c3ccc(Cl)cc3)n[nH]c2=S)cc1`, -0.859%. To `COC(CNC(=O)c1ccc2c(c1)ncn2-c1cc(C)cc(C)c1)OC` belongs -3.05%; to `N/C(=N\OC(=O)c1cc(-c2ccccc2)nc2ccccc12)c1ccncc1`, -11.9%. To `Oc1ccc(N=Nc2nccs2)c(O)c1` belongs 74.3% (active); to `COC(=O)[C@]1(Cc2ccccc2)N[C@H](CN(C)S(=O)(=O)c2ccc(F)cc2)[C@@H]2C(=O)N(Cc3ccccc3)C(=O)[C@@H]21`, 1.87%. Regarding `O=c1[nH]c(CCl)nc2cc(-c3ccc(Cl)cc3)sc12`, the inhibition was 63.1% (active). The result for `CCC1(CC)NC(=O)N(Cc2nc3ccccc3s2)C1=O` reads -4.41%. As to `O=C(c1ccco1)N1CCN(C(=O)c2cc(-c3ccccc3F)no2)CC1`, the inhibition was 4.1%.

Regarding `N/C(=N\OC(=O)c1ccc([N+](=O)[O-])cc1)c1ccccn1`, the inhibition is 94.8% (active). Take `O=C(Cc1ccc(S(=O)(=O)N2CCOCC2)s1)N1CCN(c2ccc(C(F)(F)F)cc2[N+](=O)[O-])CC1`: the inhibition was -8%. In the case of `O=C(CN1CCN(c2ccccc2F)CC1)c1ccc2c(c1)OCO2`, the inhibition was 8.23%. As for `O=C(COC(=O)c1ccc(F)cc1)Nc1ccc2c(c1)OCO2`, the inhibition is -9.15%.

As for `CCc1noc(C)c1C(=O)Nc1nc(-c2ccccc2)cs1`, the inhibition is 0.582%.

As for `CN(C)C(=O)Cn1c(=O)n(S(=O)(=O)c2ccccc2)c2ccccc21`, the inhibition was 2.64%. For the compound `O=C(Nc1ccc2c(c1)OCCO2)c1ccoc1`, the inhibition is -0.659%.

On to `O=C(c1cnn(-c2ccc(Cl)cc2)c1)c1ccccc1O`, for which the inhibition was 93.1% (active). As to `COc1ccccc1N1CC(O)=C(c2nc3ccccc3s2)C1=N`, the inhibition is -12.5%. With `Cc1cccc(NC(=O)c2cc(N3C(=O)CCC3=O)ccc2Cl)n1`, the inhibition is 6.63%. For the compound `O=C(Cn1c(COc2ccccc2)nc2ccccc21)Nc1cc(Cl)c(Cl)cc1Cl`, the inhibition is -0.0494%.

As for `O=C(CSc1nnc(COc2ccc(Cl)cc2)n1Cc1ccco1)N1CCNC1=O`, the inhibition is -0.0156%.

For `COc1cc(SC)ccc1C(=O)N(Cc1ccccc1)c1ccccc1`, the inhibition is -1.54%. As to `Fc1ccc2nc(Nc3nc4c(s3)CCCC4)sc2c1`, the inhibition was 9.46%. The result for `COc1cc(NC(=O)c2cncc(-c3ccc(C#N)cc3)c2)cc(C(=O)Nc2cccc(C(F)(F)F)c2)c1` reads -7.54%; that for `COc1ccc(/C=C2\SC(=S)N(CCC(=O)Nc3cccc(C(=O)O)c3)C2=O)cc1OC`, -3.5%. The result for `CC1CCN(C(=O)C2CCN(S(=O)(=O)N3CCC4(CC3)OCCO4)CC2)CC1` reads 6.94%; that for `COc1cc(OC)cc(-c2nc(=S)n3ccsc3n2)c1`, 0.18%; that for `CCCCN(C(=O)C1CCC1)c1c(N)n(Cc2ccccc2)c(=O)[nH]c1=O`, 5.98%.

On to `CN(C)c1nnnn1-c1ccc(Cl)cc1`, for which the inhibition was -4.93%.

Regarding `COc1ccc(-n2nnnc2SCC(=O)c2ccc(OC)c(OC)c2)cc1`, the inhibition is 3.65%.

For `COc1ccc(NC(=O)c2sccc2SCC#N)cc1`, the inhibition is 7.98%.

As to `CC(=O)Nc1ccc(/C=C/C(=O)c2ccccc2)cc1`, the inhibition is -13.6%. Turning to `O=C(O[C@H]1[C@H](Cc2ccccc2)NS(=O)(=O)[C@H]2C[C@@H]3C=C[C@]12O3)c1ccc([N+](=O)[O-])cc1`, the inhibition was 7.73%. With `O=c1oc2ccccc2cc1-c1cn(-c2ccccc2)c(=S)[nH]1`, the inhibition was 99.2% (active). For `CCOC(=O)CCP(=O)(O)C(O)(c1ccccc1)c1ccccc1`, the inhibition is -5.54%.

As to `CCC(CO)Oc1cc(NCc2ccccc2)c2ncn(C3CCCC3)c2c1` (stereo unspecified), the inhibition was 8.26%. With `O=C(COC(=O)c1ccc(O)cc1)Nc1nccs1`, the inhibition was -6.7%.

Turning to `Cc1ncc(CC(=O)n2cc(C(=O)c3cc(Cl)ccc3O)cn2)s1`, the inhibition was 0.896%. As for `CCOc1ccc(S(=O)(=O)Nc2ccncc2)c(C)c1C`, the inhibition is -7.98%. With `CCOC(=O)CSc1nnc(-c2ccc([N+](=O)[O-])cc2)o1`, the inhibition is -2.17%. `COc1ccc(CNC(=O)COc2ccccc2C(=O)c2cnn(-c3ccccc3)c2)cc1OC`: the inhibition was 60.9% (active).

`Cc1noc(C)c1COc1ccc(C(=O)NCCOc2ccccc2)cc1`: the inhibition was -6.96%. Regarding `CSCc1ccc(C(=O)Nc2cc(C)cc(C)c2)cc1`, the inhibition was 75.3% (active). For `O=C(Cn1ccc([N+](=O)[O-])n1)NCc1cccs1`, the inhibition is 71.3% (active). Turning to `COc1ccc(NS(=O)(=O)c2cc(C(=O)Nc3ccccc3C(=O)O)ccc2C)cc1`, the inhibition was 9.65%.

For the compound `COc1ccc(C(=O)N2CCN(c3ncccn3)CC2)cc1S(=O)(=O)N1CCOCC1`, the inhibition was 0.314%. The result for `Cc1cccc(NC(=O)c2ccc3ccccc3n2)n1` reads 78.7% (active); that for `CC[N+]1(CC)CC2=Cc3ccccc3CC2C1` (stereo unspecified), 5.4%; that for `O=C(COc1cccc(Cl)c1)NCc1ccccc1`, -0.414%. In the case of `CC[C@]1(C(=O)OC)[C@H]2C(=O)N(Cc3ccccc3)C(=O)[C@H]2[C@H]2CN=C(SCc3ccc(C#N)cc3)N21`, the inhibition is -3.53%. As to `CC1=NN(C(N)=S)C(=O)C1N=Nc1cc(Cl)ccc1Cl` (stereo unspecified), the inhibition is -5.66%.

With `CC(C)(C)c1ccc(NC(=O)NCc2ccco2)cc1`, the inhibition is 90.7% (active). Regarding `COc1ccccc1-c1oc2ccccc2c1C#CCCCCO`, the inhibition was 5.54%.

Consider `O=C(Nc1ccccc1Cl)c1ccc2nsnc2c1`, for which the inhibition was 50.7% (active). Consider `Cn1nc(-c2ccccc2)c(CSc2cccc(Cl)c2)c1Cl`, for which the inhibition was 2.83%. On to `O=C(NN=Cc1ccc(N2CCOCC2)cc1)c1cc2ccccc2cc1O`, for which the inhibition was 4.23%. The result for `CC(Sc1sc(=S)sc1SC(C)C(=O)O)C(=O)O` (stereo unspecified) reads -0.431%.

As to `CCCS(=O)(=O)N1CCCC(C(=O)NCCN2CCCCC2C)C1` (stereo unspecified), the inhibition is 4.11%. In the case of `COC(=O)c1ccc(NCC(=O)c2ccccc2)cc1`, the inhibition was 86.1% (active). As to `CC(NC(=O)c1ccco1)c1ccc2c(c1)OCO2` (stereo unspecified), the inhibition was 9%. As to `CCOc1ccc2nc(C(=O)N3CCCC(C)C3)sc2c1` (stereo unspecified), the inhibition was 67.4% (active). As for `CC(C)C1C2=C(CC(C)(C)CC2=O)ON1c1ccccc1` (stereo unspecified), the inhibition is 3.53%.

Consider `CC(=O)Oc1ccc2c(c1)C(=O)c1ccccc1C2=O`, for which the inhibition was 12.2%. In the case of `CCCc1nc2oc3c(OCC)ncnc3c2c2c1COC(C)(C)C2`, the inhibition is -3.93%. For `COc1ccc(N2CCN(C(=O)c3cn(C)c4ccc(S(=O)(=O)N5CCOCC5)cc4c3=O)CC2)cc1`, the inhibition was 8.09%. Take `Cc1ccc(CSc2ccc(S(=O)(=O)N3CCCCC3)cn2)cc1`: the inhibition was 14.9%.

With `COc1ccc(CNC(=O)CN(Cc2ccccc2Cl)C(=O)c2csnn2)cc1`, the inhibition was -0.595%. As to `NC(=O)c1ccc(Nc2ccc3nonc3c2[N+](=O)[O-])cc1`, the inhibition is -0.507%. Regarding `Cc1ccc(/C=N/NC(=O)c2sccc2OCc2ccc(F)cc2)cc1`, the inhibition was -13.6%. On to `O=C(CSC(=S)N1CCOCC1)c1ccccc1`, for which the inhibition was 62.7% (active).

Consider `Cc1nc2nc(C)c(NS(=O)(=O)c3ccc(C(C)(C)C)cc3)c(=O)n2[nH]1`, for which the inhibition is -0.191%. The result for `Cc1cc(C)cc(NC(=O)N2CCCCCCC2)c1` reads 0.706%.

Consider `C/C(=N\NC(=O)c1ccc(C)cc1)C1C(=O)c2ccccc2C1=O`, for which the inhibition was 77.1% (active). On to `O=C1NC(Nc2nc3ccccc3s2)(C(F)(F)F)C(=O)N1C1CCCCC1` (stereo unspecified), for which the inhibition is 6.04%. To `CCC1CCCCN1C(=S)Nc1ccc(S(=O)(=O)Nc2ncccn2)cc1` (stereo unspecified) belongs -9.27%. `CSc1ccc(/C=N\NC(=O)CC(=O)NC(C)C)cc1`: the inhibition was 4.98%. To `O=C(c1ccc(CS(=O)(=O)c2ccccc2)o1)N1CCN(c2ccccc2)CC1` belongs -0.219%; to `S=C(Nc1ccc2c(c1)OCO2)N1CCCC1`, -4.52%; to `Cc1cccc(-c2noc(-c3ccc(F)cc3)n2)c1`, 94.2% (active).

With `CCN(CC)S(=O)(=O)c1ccc(-c2cn3ccc(C)cc3n2)cc1`, the inhibition was 10.3%.

`Cc1ccc(SCC(=O)Nc2ncc(C)s2)cc1`: the inhibition was -2.81%. Consider `CC(=O)OCc1cc(=O)n(C)c(=O)n1C`, for which the inhibition was 6.2%. With `CCOc1ccc(C(=O)NCC(=O)N2CCCCCCC2)cc1OCC`, the inhibition is 6.97%. `Clc1ccc(C2=CSC3=Nc4cccc5cccc(c45)N23)cc1`: the inhibition is 51.9% (active). To `COc1ccc(C(=O)Cc2cnn(-c3ccccc3)c2)c(O)c1` belongs 5.94%.

For the compound `COCCn1c(SC(C)C(=O)NC2CC2)nnc1-c1cccc(C)c1` (stereo unspecified), the inhibition is 1.39%.

Consider `O=[N+]([O-])c1ccc2oc(-c3cccc(O)c3)nc2c1`, for which the inhibition is 87.7% (active). As to `C=CCNC(=O)c1cc(-c2ccccc2O)on1`, the inhibition was -13.1%.
